# Source: ChEMBL document CHEMBL4513216, “Probing the Open Global Health Chemical Diversity Library for Multistage-Active Starting Points for Next-Generation Antimalarials” (ACS Infect Dis, 2020)
# Out of some 68,000 compounds screened, about 2,700 (4%) showed an effect of 50% or more. For the sample, strong results were picked, then their nearest neighbours and some compounds at random.
# System: Plasmodium berghei
# Assay: Screen against P. berghei liver stage (PbLuc), transformed with Luciferase, at 2uM
# Assay type: functional, HepG2
# Settings: tested at 2 uM
row,SMILES,INHIBITION
1,CCc1ccc(CN2CCN(c3cccc(OC)c3)C(=O)C2)nc1,-18.92%
2,O=C(NCc1nnc2ccccn12)N1CCOC(c2cccs2)C1 (stereo not given),50.46%
3,Cn1ccc(C(=O)NCCOc2ccc3c(c2)OCO3)cc1=O,25.78%
4,CC1CN(C(=O)Nc2cc(C(F)(F)F)c[nH]c2=O)CCO1 (stereo not given),28.39%
5,c1cnc(N2CCC3(CC2)CC(NCC2CC2)c2ccccc23)nc1 (stereo not given),33.11%
6,CCc1nnc(Nc2cc(C)nc(C3CCN(c4ccncn4)C3)n2)s1 (stereo not given),37.36%
7,CCc1cnc(NCC(c2ccncc2)N2CCOCC2)nc1 (stereo not given),0.12%
8,CC(C)C(=O)NCCNC(=O)C(C)OCC(F)(F)F (stereo not given),57.76%
9,CCCN(CC(=O)NC)C(=O)c1ccc(-c2nc(C)cs2)cc1,46.98%
10,Cn1cc(C(=O)NC2CCCC2)c(-c2cccnc2)n1,-18.81%
11,O=S(=O)(NCc1ccc(S(=O)(=O)N2CCCC2)s1)c1ccc(Cl)c(Cl)c1,-7.01%
12,O=C(CN1C(=O)CCC1=O)N1CCC(CSCc2ccco2)CC1,44.23%
13,COc1ccc(-c2cc3nn(CC(=O)NC(C)C)c(=O)n3c(C)n2)cc1,22.96%
14,Cc1cccc(N2CC3(COCCN(c4ccncn4)C3)OCC2=O)c1 (stereo not given),7.33%
15,CS(=O)(=O)N1CCOCC2(CCN(Cc3ccc[nH]3)CC2)C1,-14.21%
16,CCc1ccccc1N1CC(c2nnc(N)s2)CC1=O (stereo not given),51.78%
17,CCN1CC(C(=O)NCc2ccnc(-n3cccn3)c2)CC1=O (stereo not given),2.46%
18,Cc1cc(C)c(N(CC(O)CNCc2ccccc2)S(C)(=O)=O)c(C)c1 (stereo not given),25.73%
19,COc1ccc(CNc2c(C)nn(C(C)C)c2C)cc1OC,-4.19%
20,COCc1cnc2n1CCN(C(=O)C1=CCCC1)C2C (stereo not given),53.46%
21,Cc1cc(C)nc(C2CCN(c3ccncn3)C2)n1 (stereo not given),80.06%
22,CN1CCN(c2ncc3c(c2C(=O)O)CCN(C2CCOC2)C3)CC1 (stereo not given),21.28%
23,CN(C)c1ccc(CNC(=O)NCCc2ccccn2)cn1,11.2%
24,CC(C)OCCCN1CCCC(c2nc3ccccc3n2C(C)C)C1 (stereo not given),-25.8%

row,SMILES,INHIBITION
1,Fc1ccc2nc([C@H]3CCNC3)[nH]c2c1,-11.34%
2,CNS(=O)(=O)CCCn1nnc(-c2ccc(F)c(C)c2)n1,31.66%
3,Cc1ncccc1OC1(C(=O)NCCNc2ccccc2)CCNCC1,-25.28%
4,CCC(=O)N1CCN(C(=O)CCn2cccn2)CC1,-27.69%
5,Cc1cc(CN(C)C(C(=O)O)c2cccc(C(F)(F)F)c2)on1 (stereo not given),-53%
6,Cc1nc(C)n(CC2CCCN(Cc3noc(C)n3)C2)n1 (stereo not given),17.31%
7,Cc1ccc(NC(=O)C2CSCN2C(=O)c2cc[nH]n2)c(C)c1 (stereo not given),-16.12%
8,CCc1nc(C2CCCN(C(=O)c3ccc(OC)cc3)C2)no1 (stereo not given),48.43%
9,CC(C)NC(=O)c1nc(Cn2c(C(F)(F)F)nc3ccccc32)no1,37.53%
10,COc1cc(C)nc(N2CCN(C(=O)CN(C)C(C)C)CC2)n1,10.22%
11,COCC(=O)NC(Cc1cc(N(C)C)nc(C2CC2)n1)c1ccccc1 (stereo not given),7.93%
12,CC(C)CN1CCC(C(=O)Nc2cc(C(F)(F)F)c[nH]c2=O)CC1,-68.89%
13,Cc1csc(CNC(=O)NC(C)c2ccc3c(c2)OCCO3)n1 (stereo not given),39.83%
14,CC1c2ncc(Cn3cccn3)n2CCN1Cc1ccc(F)cc1 (stereo not given),17.24%
15,NCC1CCN(C2CCN(c3ccc(-c4ccco4)cc3)CC2)C1 (stereo not given),74.44%
16,O=C(C1CNCCO1)N1CCCC(c2ccccc2)(c2ccccc2)C1 (stereo not given),42.2%
17,CS(=O)(=O)NCc1cncc2c1CCN(CC1CCOC1)C2 (stereo not given),52.05%
18,Cc1ccc(C(=O)N(Cc2ccc(F)cc2)C2CC2)c(=O)[nH]1,27.33%
19,CCNC(=O)NCCCn1nc2ccccn2c1=O,-53.4%
20,O=C([C@@H]1COC[C@H]2CN(c3ccncn3)C[C@H]21)N1CCCC1,25.58%
21,CC(c1cccc(-c2cn(Cc3ccoc3)nn2)c1)N(C)C (stereo not given),28.62%
22,CC(C1CC1)N(C)C(=O)CCn1cccn1 (stereo not given),31.51%
23,COCCOc1cc(C)ccc1NC(=O)N(C)Cc1cnn(C)c1,64.16%
24,CC(=O)N(Cc1ncc(C)o1)C1CCN(Cc2cc(C)on2)C1 (stereo not given),1.04%

row,SMILES,INHIBITION
1,Clc1ccccc1CCN1CCN(c2ccc3nncn3n2)CC1,50.77%
2,Cc1nonc1CN(C)c1nc(-c2ccco2)nc2c1CCN(C)CC2,38.91%
3,O=C(O)c1c(NC2CCC2)ncc2c1CCN(C1CCOC1)C2 (stereo not given),45.12%
4,Cc1ccc(NC(=O)C2CSCN2C(=O)c2cnccn2)c(C)c1 (stereo not given),51.21%
5,CCC(=O)CNC(=O)CCn1nc2ccccn2c1=O,-12.95%
6,O=C(c1n[nH]c2c1CN(C1CCOCC1)CC2)N1CCCC1,30.95%
7,C=Cc1ccc(C(=O)N2CCCC(Nc3ccc(OC)cc3)C2)cc1 (stereo not given),19.42%
8,COCCOCC(=O)NC1CCN(c2ccccn2)CC1,-1.01%
9,Cn1cc(CN2CCCC(CCc3ccc(F)c(F)c3)C2)cn1 (stereo not given),64.2%
10,CNC(=O)C1CCN(C(=O)CCn2cccn2)CC1,-84.03%
11,Cc1csc(N2CCC(NCC3(O)CCc4ccccc43)CC2)n1 (stereo not given),72.05%
12,Nc1nnc(C2CC(=O)N(c3ccccc3)C2)s1 (stereo not given),74.36%
13,CC(C)CCN1CCNC(=O)C1CC(=O)NCCc1cc(O)ncn1 (stereo not given),17.99%
14,CN(C)CC(=O)N1CCOCC2(C1)CN(c1ccccc1)C(=O)CO2 (stereo not given),17.78%
15,c1cnc(N2CCCC3(CCN(CC4CCC4)C3)C2)nc1 (stereo not given),-20.98%
16,Cc1nc(CN2CCCC(c3nc(C)n4c(C)c(C)sc34)C2)co1 (stereo not given),-12.89%
17,CCO[C@@H]1C[C@H]2CN(S(=O)(=O)c3cccs3)CCN2C1,-49.68%
18,Cc1nc(CN(Cc2cccnc2)Cc2ccsc2)c[nH]1,2.76%
19,COc1cc2c(cc1OC)CN(C(=O)NC(C)c1nncn1C)CC2 (stereo not given),-23.92%
20,CC(=O)NC(C)C1=CCCN(Cc2ccc(C(=O)O)cc2)C1 (stereo not given),43.44%
21,CC1c2ncc(COc3cccnc3)n2CCN1C(=O)C1=CCCCC1 (stereo not given),52.36%
22,CS(=O)(=O)CCN1CCCC1c1noc(C2CC2)n1 (stereo not given),21.83%
